Laboratory results reported in the supplement of paper PMC7726561.

Molecular target: HLA-C*04:01
Assay: thermal melting temperature (Tm) of peptide-HLA complex; higher = more thermostable pHLA complex
Conditions: C1R-A*02:01
Method: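 Endogenous HLA-C*04:01 ligands were detected in the thermostability assays of both the C1R-A*02:01 and C1R-B*07:02 lines. Lysates were heated 10 min at 37-73 °C and pHLA immunoprecipitated with W6/32. Peptides were quantified by DIA-MS and Tm was taken from a logistic sigmoid fit.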

Sequence	thermal melting temperature [°C]
RFDSDVGEF	54.9
FTDEESRVF	48.1
KADGVPVYL	56.5
VYDIAAKF	56.9
VFHVQQTEM	53.8
AFDLTEQRY	55.9
HFDDFVTNL	58.7
QLDPLVVEL	50
NYDFGPIHM	54.2
VYDLLKTNL	59
VADPYVVIM	53.4
IFDSKVTEI	55.4
SYDHVELTF	51.3
MLDPLEVHL	47.2
FNDTFVHV	49.3
SFDSTVRL	52.9
NYDEALRLL	54
VWDVIGRSL	53.5
AYDDKIYYF	56.1
TFDASRTTF	53.4
SFDVSQKF	49
ILDPHVVLL	54.8
FYPPDPAQL	49.5
AFDVHLNAF	55.5

Same assay, conditions: C1R-B*07:02

Sequence	thermal melting temperature [°C]
RFDSDVGEF	54.5
FTDEESRVF	46.7
KADGVPVYL	57.1
VYDIAAKF	57.6
VFHVQQTEM	54.5
AFDLTEQRY	56.4
HFDDFVTNL	58
QLDPLVVEL	46.9
NYDFGPIHM	55.8
VYDLLKTNL	58.3
VADPYVVIM	54.6
IFDSKVTEI	54.8
SYDHVELTF	51.9
MLDPLEVHL	52.5
FNDTFVHV	48.5
SFDSTVRL	54.6
NYDEALRLL	53
VWDVIGRSL	51.9
AYDDKIYYF	55.7
TFDASRTTF	53.5
SFDVSQKF	49.7
ILDPHVVLL	57.6
FYPPDPAQL	51.5
AFDVHLNAF	55.9
